Assay outcomes as filed in PubChem.
USP30 block: inhibitors of human USP30 deubiquitinase | Q70CQ3 | purified USP30, Ub-rhodamine cleavage fluorescence | inhibition, % at 25 µM | 5.3% of 47,000 active | AID 1645860
USP17 inh: inhibitors of human USP17 deubiquitinase | inhibition, % at 50 µM | AID 1645855 | 6.5% of 47,000 active | purified USP17, Ub-rhodamine cleavage fluorescence, 3 h
OTUD3 block: blocks human OTUD3 ubiquitin-rhodamine cleavage; Q5T2D3; purified OTUD3, Ub-rhodamine fluorescence, 2 h; inhibition, % at 25 µM; 0.7% of 47,000 active; AID 1645858
USP28 block: blocks human USP28 ubiquitin-rhodamine cleavage; Q96RU2; inhibition, % at 25 µM; purified USP28, Ub-rhodamine cleavage fluorescence, 30 min; 3% of 47,000 active; AID 1645857
Target sequence (Q96RU2 whole entry, looked up): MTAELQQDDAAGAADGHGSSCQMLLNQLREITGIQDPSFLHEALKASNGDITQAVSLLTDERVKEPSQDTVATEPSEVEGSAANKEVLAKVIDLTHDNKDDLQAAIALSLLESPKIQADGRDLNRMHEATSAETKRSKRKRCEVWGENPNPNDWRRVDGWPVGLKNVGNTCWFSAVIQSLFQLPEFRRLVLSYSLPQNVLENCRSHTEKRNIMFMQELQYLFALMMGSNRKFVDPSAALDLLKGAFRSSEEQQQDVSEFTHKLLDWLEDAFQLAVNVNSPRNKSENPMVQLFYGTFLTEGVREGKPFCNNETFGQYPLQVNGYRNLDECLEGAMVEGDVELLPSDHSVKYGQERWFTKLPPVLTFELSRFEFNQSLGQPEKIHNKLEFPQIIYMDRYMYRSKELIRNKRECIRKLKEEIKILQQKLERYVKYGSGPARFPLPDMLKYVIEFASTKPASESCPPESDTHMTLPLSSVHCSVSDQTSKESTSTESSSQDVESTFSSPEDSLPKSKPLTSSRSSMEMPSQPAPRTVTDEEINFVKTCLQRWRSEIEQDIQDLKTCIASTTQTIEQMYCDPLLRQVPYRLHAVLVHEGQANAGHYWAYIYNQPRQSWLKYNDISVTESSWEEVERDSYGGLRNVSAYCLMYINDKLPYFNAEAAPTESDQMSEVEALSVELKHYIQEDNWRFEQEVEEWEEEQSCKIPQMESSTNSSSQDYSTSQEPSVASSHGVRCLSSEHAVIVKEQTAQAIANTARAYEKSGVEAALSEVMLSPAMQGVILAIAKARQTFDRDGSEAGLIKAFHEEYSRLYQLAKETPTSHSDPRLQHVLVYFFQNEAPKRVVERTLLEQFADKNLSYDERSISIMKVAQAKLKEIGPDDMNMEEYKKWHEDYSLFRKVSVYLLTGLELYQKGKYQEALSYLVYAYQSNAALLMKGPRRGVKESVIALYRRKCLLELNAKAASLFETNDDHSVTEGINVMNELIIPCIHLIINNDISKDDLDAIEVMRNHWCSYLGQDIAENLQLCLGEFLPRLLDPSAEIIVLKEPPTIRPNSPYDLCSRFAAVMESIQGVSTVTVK
Large screens that a line does not name were inactive. Sampled rows, rich in hits. Any-hit rate of the full collection: about 12%. No stated cut-off is given here; in the data, active means inhibition above about 30%; inactive means the rest.

N#Cc1cnn(-c2ncnc3cc(-c4ccccc4Cl)sc23)c1N	none
O=C1Nc2c(Cl)cc(Cl)cc2C1(O)c1sc(NC2CCCCC2)nc1-c1ccccc1 (stereo unspecified)	USP17 inh 66
O=C(C1CC1)N1CCCn2nc(-c3cccc(F)c3)cc2C1	none
Cc1ccc(Cn2c(/C=C/c3ccc(F)cc3)nc3ccccc32)cc1	USP28 block 35.1
CC(C)N(C(=O)COC(=O)c1ccccc1OCc1ccc(Cl)cc1)c1ccccc1	none
O=C(c1ccccc1)C1CCN(S(=O)(=O)c2ccc(Cl)cc2)CC1	USP30 block 31
Cc1cccc(NC(=O)Nc2ccc(C)n(CC(=O)Nc3ccccc3)c2=O)c1	USP30 block 41, USP17 inh 61, USP28 block 40
CC(C)c1cc(N2CCCCC2)n2nc(-c3cccnc3)nc2n1	none (no result: USP30 block, USP28 block)
COc1cccc(-c2cn3ccn(-c4ccccc4)c(=O)c3n2)c1	none
CN(C)c1cc(-n2cnc(C(=O)Nc3ccccc3)c2)ncn1	none
O=C(Nc1ccc(OCC(=O)N2CCOCC2)cc1)c1ccc2c(c1)OCO2	USP28 block 37
COc1cnc(-c2ccccn2)nc1Sc1ccc(C)cc1	USP30 block 60.4
CC(=O)Nc1ccc(NC(=O)c2sccc2Oc2ccc([N+](=O)[O-])cc2)cc1	none
COc1ccc(-c2ccc(SCc3nc(-c4ccc(C)cc4)no3)nn2)cc1OC	none
COc1ccccc1S(=O)(=O)N1CC[C@@H]2CN(C)[C@@H]2C1	USP17 inh 55.8
Cc1ccc(C(=O)[C@H]2C(c3ccccc3OCC#N)=NO[C@]23C(=O)Nc2ccccc23)cc1	USP17 inh 42
CC(C)Cn1c(=O)c2sccc2n2c(CCC(=O)NC3CCCCCC3)nnc12	none (no result: USP17 inh)
Cc1cccc(CNC(=O)c2nc(N3CCSCC3)c3cn(C)nc3n2)c1	none
COC(=O)COc1ccc(/C=N/NC(=O)c2ccc(CN3CCc4ccccc4C3)cc2)cc1	USP30 block 54
Cc1cc(C)c2c(c1)cc(C)c1nn(CC(N)=O)c(=O)n12	none
CCc1oc2cc(O)ccc2c(=O)c1-c1ccc2c(c1)OCCO2	USP28 block 36
Oc1ccc(-c2nnc(Nc3ccc(Cl)c(Cl)c3)c3ccccc23)cc1	USP17 inh 48.9
Cc1nc2ccc(Cl)cc2cc1C(=O)N1CCN(C)c2nc3ccccc3nc21	none
COc1ccc(-n2ccc(=O)c(-c3nc(-c4ccccc4F)no3)n2)cc1OC	USP28 block 63
CC(=O)N1CCC(n2c(C)nc(C(=O)NCCc3ccc(Cl)cc3)c2C)CC1	none
O=C(NC1CC1)c1ccc(-c2ccc(N3CCCCC3)nc2)cc1	USP17 inh 47.8
CCCCc1nc2sc3c(NCCCO)ncnc3c2c2c1COC(C)(C)C2	USP17 inh 46
CCc1ccc(C(=O)CSc2nc(CC)nc3c2oc2ccccc23)cc1	none
O=C(Nc1cccc(-c2ccc(N3CCOCC3)nn2)c1)c1ccccc1Br	USP30 block 38.8, USP17 inh 41.3
CC(C)c1ccc(NC(=O)C2CCCN(c3cn[nH]c(=O)c3)C2)cc1 (stereo unspecified)	none
Cn1cncc1-c1nccnc1CC1CCN(Cc2cnccn2)CC1	none
O=C(Nc1ccc(F)cc1F)c1nnsc1Sc1ccc(Cl)cc1	none
CC(C)Cc1nc2sc3c(NCCN4CCOCC4)ncnc3c2c2c1CCC2	USP28 block 82
COc1ccc(NC(=O)c2ccc(-c3ccc(N4CCCC4)nn3)cc2)c(OC)c1	USP17 inh 40.7
CN1Cc2ccccc2CN2CCN(S(=O)(=O)C3CC3)CC2C1 (stereo unspecified)	none (no result: USP30 block, USP28 block)
O=C(c1ccc2ncccc2c1)N1CCOC(c2cccc(Cc3cccc(Cl)c3)n2)C1 (stereo unspecified)	none
CN1CCC(N(C)CC(O)COc2ccc(C#N)cc2)CC1 (stereo unspecified)	none
CC1=NS(=O)(=O)N(Cc2ccccc2)C=C1C(=O)Nc1ccc(F)cc1F	none
CCOc1cc(N2CCOCC2)c(OCC)cc1NC(=O)c1cc(-c2ccncc2)nc2ccccc12	USP17 inh 66
O=C(COc1ccc(Cl)cc1Cl)Nc1noc2ccccc12	USP17 inh 40
Cc1ccc(Nc2nc(Nc3cccc(Cl)c3)nc3nccnc23)cc1	none
CCCCNc1nc2c(-c3ccccc3)nnn2c2ccccc12	USP17 inh 68.2
O=C(CSc1n[nH]c(-c2ccccc2Cl)n1)Nc1ccc2c(c1)OCCO2	USP28 block 38
Cc1cc(C2CCCCN2C(=O)c2ccn(C)n2)nc2ccnn12 (stereo unspecified)	none
CCc1nc(Nc2ccc3c(c2)SC2=NCCN23)c2oc3ccccc3c2n1	USP30 block 41, USP17 inh 61, USP28 block 63
CCc1nc(SCC(=O)c2ccc(Br)cc2)c2oc3ccccc3c2n1	none
CCc1nc(SCc2cccc(F)c2)c2oc3ccccc3c2n1	USP30 block 46.7, USP17 inh 52.7
COc1ccccc1NC(=O)CSc1nnc(-c2ccccn2)n1-c1cc(C)cc(C)c1	USP17 inh 34.5
Cc1nnc(-c2coc(S(=O)(=O)N3CCN(c4ccccc4F)CC3)c2)o1	USP30 block 39.5
COc1ccc(Cc2nnc(Nc3ccc(Cl)cc3)[nH]c2=O)cc1	none
COc1ccc2cc(CCNC(=O)C3(c4ccc(Cl)cc4)CCCC3)c(=O)[nH]c2c1	USP17 inh 43
CN1C(=O)OC[C@@H]2CCN(Cc3nc4ccccc4s3)C[C@H]21	none (no result: USP30 block, USP28 block)
Cn1c(=O)c2c(nc3n(CCO)c(-c4ccc(Cl)cc4)cn23)n(C)c1=O	USP30 block 36
COc1ccc(NC(=O)CCCSc2nc3ccccc3[nH]2)cc1OC	none
COc1ccc(-n2nnnc2-c2c[nH]c3c(F)cc(F)cc23)cc1	none
COc1ccc(-n2nnc(C(=O)Nc3ccc(F)cc3F)c2C)cc1	none
CC(C)(C)n1ncc2c(=O)n(CC(=O)Nc3cccc([N+](=O)[O-])c3)cnc21	none
O=C(OCc1ccc(F)cc1)c1ccc2ccccc2n1	USP28 block 78
O=C(COC(=O)C1(c2ccccc2F)CCCC1)Nc1ccc2c(c1)OCO2	USP30 block 37, USP17 inh 41
Cc1c(OCc2ccccc2F)ccc2c1OC(C)(C)CC2=O	USP17 inh 31
COc1ccc(CNC(=O)CCn2c(=O)c3sccc3n(Cc3cccc([N+](=O)[O-])c3)c2=O)cc1	none
Cc1cccc(-c2nc(NC(=O)COc3ccc(F)cc3)no2)c1	USP30 block 68, USP17 inh 71, USP28 block 61
COC(=O)c1ccc(NC(=O)/C=C/c2ccc(F)cc2)cc1	USP30 block 90, USP17 inh 86, USP28 block 96
COc1ccc(NC(=O)Cc2csc(NC(=O)c3ccco3)n2)cc1Cl	USP17 inh 49
CCN1CCN(c2ccc(C(=O)OC)cc2NC(=O)c2sc3cc(Cl)ccc3c2Cl)CC1	USP30 block 48
COc1cccc(C(=O)COC(=O)c2cc(=O)[nH]c3ccccc23)c1	USP17 inh 37
Cc1ccccc1CNC(=O)c1ccc(-c2ccc(N3CCCC3)nn2)cc1	USP17 inh 47.7
CC(C)(C)c1ccc(C(=O)Nc2ccc(O)cc2C(=O)O)cc1	none
CCCOC(=O)c1cc(NC(=O)c2ccc(OCC)c(Cl)c2)ccc1N1CCOCC1	USP28 block 49
